The list is not random: actives were taken first. Their share in the collection is about 0.34%.
Tb PGK inh – qHTS Assay to Find Inhibitors of Phosphoglycerate Kinase | AID 602233, 2012 | 0.043% of 380,000 active | Potency, µM (doses to about 57.5 µM), without a hit: at the highest dose activity change, negative = inhibition, actives largely listed as inhibitors | PGK/GAPDH coupled, Kinase-Glo luminescence, 60 min | Phosphoglycerate kinase, glycosomal (Trypanosoma brucei brucei), P07378; note: potency is the fitted concentration of half-maximal effect; % is set by controls: 0 for no effect and ±100 for the full control effect; nearly all actives have a fitted effect of over 60% in size
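Recombinant glycosomal PGK reaction used 1,3-bisphosphoglycerate generated in-well by GAPDH (100nM final) in 100mM TEA pH 7.6, 5mM MgCl2, 0.01% Tween-20. After 60 minutes at room temperature, ATP was read by Kinase-Glo Plus luminescence end-point.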
PI4K2A inh – qHTS for small molecular inhibitors of PI4K2A. Phosphatidylinositol 4-kinase type 2-alpha (Homo sapiens), Q9BTU6. purified PI4K2A, ADP-Glo luminescence, 1 h; hits give low values. activity change, negative = inhibition, % at 76.9 µM. 0.13% of 420,000 active. AID 1346378, 2018; in the data active = activity change below about -50%; inconclusive = mostly about -30% to -49%;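 note: -100% = wells without enzyme as full effect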
Target sequence (Q9BTU6 whole entry, looked up): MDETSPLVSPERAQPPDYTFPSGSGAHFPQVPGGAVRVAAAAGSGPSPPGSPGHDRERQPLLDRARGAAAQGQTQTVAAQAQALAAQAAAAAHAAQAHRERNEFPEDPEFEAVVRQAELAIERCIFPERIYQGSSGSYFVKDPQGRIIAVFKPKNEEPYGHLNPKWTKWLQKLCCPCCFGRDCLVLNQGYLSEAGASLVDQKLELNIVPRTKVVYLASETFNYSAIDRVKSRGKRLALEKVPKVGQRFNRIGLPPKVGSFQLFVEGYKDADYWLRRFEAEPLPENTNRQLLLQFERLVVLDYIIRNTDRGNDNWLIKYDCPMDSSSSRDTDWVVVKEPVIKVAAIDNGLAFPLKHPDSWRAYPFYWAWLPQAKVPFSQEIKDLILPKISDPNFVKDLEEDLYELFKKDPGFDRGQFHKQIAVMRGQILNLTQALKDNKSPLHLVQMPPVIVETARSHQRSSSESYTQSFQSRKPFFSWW
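Compounds are screened against recombinant PI4K2A using PI as substrate and ATP, the latter dispensed at 300 microM. Reactions run one hour at ambient temperature before ADP-Glo detection; full inhibition defined by wells lacking enzyme.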
Chronic BCR inh – qHTS Assay to Find Inhibitors of Chronic Active B-Cell Receptor Signaling; ABC-DLBCL IkBa-CBG/CBR reporter, luminescence ratio, 4 h; Potency, µM (titrated, usually from 46.1 µM), for inactives: at the highest dose activity change, negative = inhibition, usual class: inhibitors; 0.05% of 340,000 active; AID 493014, 2011; active = well fitted inhibition curve with a large enough effect in the signal ratio, with a control signal flat, not every such curve was filed as active; inconclusive = small, poorly fitted or top-dose-only effect, or effect the other way, or a change in a side signal; the % refers to the signal ratio;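 note: potency is the fitted concentration of half-maximal effect; plate controls were basal doxycycline-induced cells for no effect and cells given 10 µM MG132 for full effect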
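TMD8 ABC-DLBCL cells carrying doxycycline-inducible green luciferase fused to IkappaBalpha plus unfused red luciferase were exposed to compounds (up to 46 uM) for 4 hrs at 37C. Activity came from the overlap-corrected green/red luminescence ratio.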
Pin1 inhibitor – qHTS Assay to Find Inhibitors of Pin1 | Peptidyl-prolyl cis-trans isomerase NIMA-interacting 1 (Homo sapiens), Q13526 | Pin1 FP peptide displacement, HiFluor488, 10 min | Potency, µM (top dose mostly 115 µM), without a hit: at the highest dose activity, negative = inhibition, usual class: inhibitors | 0.009% of 390,000 active | AID 504891, 2011; active = well fitted inhibition curve with a large enough effect in the polarisation, with a control signal flat, not every such curve was filed as active; inconclusive = small, poorly fitted or top-dose-only effect, or effect the other way, or a change in a side signal; inactive = no such curve, though single readings can be large or run the other way; the % refers to the polarisation; note: potency is the fitted concentration of half-maximal effect; % is set by controls: 0 for no effect and ±100 for the full control effect
Target sequence (Q13526 whole entry, looked up): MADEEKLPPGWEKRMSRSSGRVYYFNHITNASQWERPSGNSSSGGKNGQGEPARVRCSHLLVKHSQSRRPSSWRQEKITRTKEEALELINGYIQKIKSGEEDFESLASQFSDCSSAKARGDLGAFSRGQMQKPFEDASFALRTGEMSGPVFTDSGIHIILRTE
Tb PFK inh-1 – qHTS Assay to Find Inhibitors of T. brucei phosphofructokinase; ATP-dependent 6-phosphofructokinase (Trypanosoma brucei brucei), O15648; T. brucei PFK, ADP-Glo luminescence; Potency, µM (titrated, usually from 57.5 µM), inactives show at the top dose activity, negative = inhibition, most hits filed as inhibitors; 0.17% of 330,000 active;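 note: potency is the fitted concentration of half-maximal effect; 0% = uninhibited 1x PFK enzyme wells and -100% = no-enzyme wells; nearly all actives have a fitted effect of over 60% in size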
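ADP-Glo luminescence quantified ADP after 45 min at room temperature, with 1.25 nM T. brucei PFK, 0.1 mM ATP and 0.5 mM fructose-6-phosphate in pH 8.0 TEA buffer. qHTS titrations up to 57 µM; curves classified by quality.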
TbPFK ATP – Tb PFK orthogonal confirmatory assay using ATP depletion (Kinase-Glo Plus) as an alternative measure of Tb PFK activity: Hit Validation; shares compounds with Tb PFK inh-1; Tb PFK enzyme, ATP depletion, Kinase-Glo Plus luminescence; 47% of 1,100 active; Potency, µM (doses to about 57.5 µM), for the others: at the top dose inhibition; calls by dose curve; note: potency is the fitted concentration of half-maximal effect; nearly all actives have a fitted effect of over 60% in size
Tb PFK inh-2 – Inhibitors of T. brucei phosphofructokinase: Hit Validation. shares compounds with Tb PFK inh-1. purified T. brucei PFK, ADP-Glo luminescence, 45 min. Potency, µM (series often up to 57.5 µM), for inactives: at the highest dose activity change, negative = inhibition, actives largely listed as inhibitors. 41% of 1,100 active;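 note: potency is the fitted concentration of half-maximal effect; plate controls were full PFK enzyme control for no effect and no enzyme control for full effect; nearly all actives have a fitted effect of over 60% in size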
The depositor's hits bear a star; i = inactive; ? = inconclusive; / = no result shown. Unless noted, calls come from the whole dose curve; as a rule, active = well fitted curve in the direction sought with a large enough effect; inconclusive = small, poorly fitted or top-dose-only effect, or another doubt; inactive = no such curve, though single readings can be large; an effect the other way counts as inactive or inconclusive.

SMILES | Tb PGK inh | PI4K2A inh | Chronic BCR inh | Pin1 inhibitor | Tb PFK inh-1 | TbPFK ATP | Tb PFK inh-2
Cc1ccc(S(=O)(=O)N2[C@@H](c3ccccc3F)C(C(=O)O)=CC[C@H]2c2ccc(Cl)c(Cl)c2)cc1 | -4% | 2 | -7% | ? | 27µM* | 7% | 1%
Clc1ccc(CN2C3=NCCN3c3ccccc32)cc1 | 2% | 4 | 0% | 2% | 24µM* | 21µM* | 27µM*
O=C(NCc1cccnc1)C(=O)NCC1OCCN1S(=O)(=O)c1ccc(F)cc1 (centres undefined) | 8% | -1 | 0% | ? | ? | ? | -30%
COc1cc2c(cc1OC)CN(C(=O)COc1ccccc1[N+](=O)[O-])CC2 | 10% | 6 | ? | 0% | ? | 2% | -15%
COc1cc(/C=C/c2ccc3c([N+](=O)[O-])cccc3n2)ccc1OCC(=O)O | -17% | -4 | 1% | -3% | ? | -25% | ?
Cc1cc2c(s1)c1cnn(Cc3c(F)ccc(C)c3Cl)c(=O)c1n2C | / | / | / | 1% | / | / | /
CCCCCC(=O)Nc1cccc(C2=NOC3(C2)C[C@@H](C(N)=O)N(C(=O)c2ccc(OC)cc2)C3)c1 (some centres undefined) | -20% | 0 | -1% | 9% | -23% | / | /
COCCn1c(C)cc(C(=O)COC(=O)c2cc3c(s2)CCC3)c1C | -22% | -20 | 0% | / | ? | ? | -25%
CCOC(=O)C1=C(C)c2ccccc2N(C(=O)OC)C1(C)C(=O)OCC (centres undefined) | -12% | -19 | 18µM* | -4% | ? | 21µM* | ?
COC(=O)CSc1nnc(CSc2nc(C)cc(C)n2)n1Cc1ccco1 | -6% | 5 | 1% | 5% | -10% | / | /
CC(=O)OC[C@H]1O[C@@H](OC(C)=O)[C@H](OC(C)=O)[C@@H]1OC(C)=O | / | -2 | / | / | / | / | /
Oc1ccc(C2CNCc3sccc32)cc1O (centres undefined) | -4% | -4 | ? | 2% | ? | ? | ?
O=C(CCc1ccccc1)NNC(=O)c1ccc(NC(=O)c2ccccc2)cc1 | -13% | -1 | 0% | 39% | ? | ? | ?
C[C@@H]1C[C@H]2[C@@H]3CCC4=CC(=O)C=C[C@]4(C)[C@@]3(F)[C@@H](O)C[C@]2(C)[C@@]1(O)C(=O)COC(=O)c1ccncc1 | / | -1 | / | / | / | / | /
COc1cc(C(=S)N2CCN(c3ccccc3Cl)CC2)cc(O)c1O | -19% | -5 | ? | ? | ? | ? | ?
O=C(N/N=C\C=C\c1ccc2c(c1)OCO2)C1COc2ccccc2O1 (centres undefined) | / | -5 | 0% | 9% | 27µM* | 17µM* | 21µM*
O=C(O)CCc1nn2cc(-c3ccccc3)nc2[nH]c1=O | -5% | -7 | -1% | -2% | ? | -3% | 10%
O=C(NCc1ccc(Cl)c(Cl)c1)c1ccco1 | i | 0 | 2% | 13% | 9.5µM* | 6µM* | 12µM*
O=c1c2ccccc2nc2sc(Nc3ccc(Sc4ccccc4)cc3)nn12 | / | / | / | 35% | / | / | /
CC(C)NCCCC1(C(N)=O)c2ccccc2-c2ccccc21 | / | -1 | / | / | / | / | /
O=C(CNC(=O)c1ccc2cc[nH]c2c1)OC(C(=O)Nc1cc(C(F)(F)F)ccc1Cl)c1ccccc1 (centres undefined) | / | / | / | 10% | / | / | /
O=[N+]([O-])c1ccccc1CNc1ccc(F)c(Cl)c1 | 0% | 1 | 6% | 0% | ? | 21µM* | ?
Cc1cc2c(s1)c1cnn(Cc3ccccc3Cl)c(=O)c1n2C | / | / | / | 4% | / | / | /
O=[N+]([O-])c1ccc(Cl)cc1CN1CCCCCC1 | -3% | 4 | ? | 0% | -5% | / | /
Clc1cccc(CN2C3=NCCCN3c3ccccc32)c1 | 10% | -1 | 2% | -3% | ? | ? | ?
SMILES | Tb PGK inh | PI4K2A inh | Chronic BCR inh | Pin1 inhibitor | Tb PFK inh-1 | TbPFK ATP | Tb PFK inh-2
O=C(O)CCN1C(=O)c2ccc(NC(=O)Cc3ccc(Cl)cc3)cc2C1=O | -11% | 1 | 0% | -6% | 19µM* | ? | 27µM*
C=C(C)C(=O)Nc1cccc(C2=NOC3(C2)C[C@@H](C(N)=O)N(C(=O)CCCCC)C3)c1 (some centres undefined) | ? | -11 | ? | / | 2.7µM* | 0.15µM* | 0.24µM*
Cc1cc2c(cc1CC(=O)c1sccc1S(=O)(=O)Nc1onc(C)c1Cl)OCO2 | / | -1 | / | / | / | / | /
Cc1cc(NC(=O)Nc2ccc(Cl)c(Cl)c2)n(-c2ccccc2)n1 | -2% | -7 | ? | -4% | 19µM* | ? | -14%
O=C(Nc1cccc(-c2nnn(CC(=O)N3CCc4ccccc4C3)n2)c1)C1CCC1 | -5% | -2 | -1% | 18% | 24µM* | 13µM* | ?
NS(=O)(=O)c1cccc(C(=O)NC2CCSc3ccccc32)c1 (centres undefined) | 0% | 5 | 1% | 0% | 3% | / | /
CCN1CCN(C(=S)c2ccc(Br)cc2)CC1 | i | 3 | ? | -6% | ? | 11µM* | 27µM*
O=C1CCc2cc(S(=O)(=O)Nc3ccc4c(c3)CCC4)ccc2N1 | / | / | / | 2% | / | / | /
COc1ccccc1C(=O)COC(=O)CCN=C1NS(=O)(=O)c2ccccc21 | 4% | 3 | 9% | 0% | -1% | / | /
O=C(NCc1ccc(F)cc1)n1c(-c2ccccc2)c(P(=S)(c2ccccc2)c2ccccc2)c2ccccc21 | / | / | / | 30% | / | / | /
O=C(NC(=S)Nc1ccccc1C(=O)O)c1ccc2ccccc2c1 | -3% | 14 | ? | -4% | ? | -24% | ?
CCNc1nc(NCC)n2c(SCC(=O)Nc3ccc(F)cc3)nnc2n1 | -23% | -3 | 0% | 3% | ? | / | /
